Experimental findings from PubChem BioAssay AID651819 (National Center for Advancing Translational Sciences (NCATS), 2012) are described below.

The whole screen tested about 360,000 compounds, of which about 1,100 (0.31%) were called active. Only a selection was taken, and actives are over-represented in it overall. Values without a mark were called inactive. No stated cut-off is given here; in the data, active means activity change below about -30%; inactive means the rest.
On the % scale 0 is the no-effect control and ±100 the full control effect.

The experiment deals with cytosolic chaperonin (CCT/TRiC complex). The experiment is described as follows: High-Throughput Screening for Modulators of Cytosolic Chaperonin Activity. The note with it: purified chaperonin ATPase assay, HTRF ADP detection, 30 min; hits give low values. The method, boiled down: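 TRiC (40 or 20 nM final, by batch activity) in 30 mM Tris pH 7.4, 100 mM KCl, 5 mM MgCl2, 1 mM DTT was treated with compound at 76 uM single dose, then 10 uM ATP, 30 min at 37 °C. ADP was read by HTRF Transcreener.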
For orientation: Time-resolved FRET reads energy transfer from a long-lived donor to a nearby acceptor.
In the case of `Cc1ccc(C)c(N2CCN(C(=O)CCCCCn3c(=S)[nH]c4ccc(N5CCOCC5)cc4c3=O)CC2)c1`, the activity change is 1.65%.

With `CCc1nc2sc3c(Cl)ncnc3c2c2c1CCCC2`, the activity change is -2.15%.

On to `COc1ccc(CCNC(=O)CCc2ccccc2O)cc1OC`, for which the activity change was -0.891%.

Regarding `Cc1ccccc1NC(=O)c1cc(S(=O)(=O)N2CCOCC2)cs1`, the activity change is -3.83%.

Turning to `O=C1c2ccccc2C(O)N1Cc1ccccc1` (stereo unspecified), the activity change was -1.07%.

`O=C(Nc1ccc(Br)cc1)c1cc(S(=O)(=O)Nc2ccccn2)ccc1Cl`: the activity change was -1.07%.

As to `OCC1(CCc2ccccc2)CCN(Cc2ccc3nsnc3c2)CC1`, the activity change is -4.83%.

As for `COC(=O)c1ccc(Nc2ncnc3sccc23)cc1`, the activity change is -2.64%.

Take `Cc1ccc(-c2nc(CS(=O)(=O)CC(=O)NCc3ccc4c(c3)OCO4)c(C)o2)cc1`: the activity change is -39.8% (active).

As for `Cc1ccc2nc(-c3ccncc3)cc(C(=O)Nc3ccc(OC(F)F)cc3)c2c1`, the activity change was -2.42%.

Turning to `CC12CN(Cc3ccccc3)CC(C)(CN(Cc3ccccc3)C1)C2=NO`, the activity change is 1.91%.

For `CSCCC1NC2(C(=O)Nc3ccc(Cl)cc32)[C@@H]2C(=O)N(C3CCCC3)C(=O)[C@H]12` (stereo partly specified), the activity change is 1.03%.

In the case of `Cc1ccc(-c2c(C)n([O-])c3c([n+]2=O)CCC3)cc1`, the activity change is -0.716%.

`CCOC(=O)CSc1ccccn1`: the activity change was -41% (active).

For the compound `O=C(CS(=O)(=O)c1ccccc1)Nc1ccc(S(=O)(=O)Nc2ccccn2)cc1`, the activity change was 0.548%.

As for `COc1ccc(N2C(=O)CCC(C(=O)N(C)C3CCCCC3)C2c2ccc(OC)c(OC)c2)cc1` (stereo unspecified), the activity change is -0.957%.

Turning to `COCc1ccc(C(=O)NC2CC(C)(C)Cc3c2cnn3-c2ccc(C)cc2)o1` (stereo unspecified), the activity change was -1.13%.

As for `CSc1nc2ccccc2cc1/C=C(\C#N)c1ccc(Cl)cc1Cl`, the activity change was 2.8%.

For `Cc1cccc(-n2c(SCC(=O)Nc3cccc(S(=O)(=O)NC4=NCCCCC4)c3)nc3ccccc3c2=O)c1C`, the activity change was -6.85%.

Regarding `COc1ccc(Nc2cc(Sc3ccc(OC)cc3)ncn2)cc1`, the activity change is -0.999%.

For `Cc1c(O)c(C)c2c(c1O)C(=O)C[C@@H](c1ccccc1)O2`, the activity change was -31.9% (active).

With `CS(=O)(=O)N(Cc1nc2sc3c(c2c(=O)[nH]1)CCCC3)C1CCCCC1`, the activity change is -3.6%.

In the case of `Cc1n[nH]c(=O)n1-c1ccc(C(C)C)cc1`, the activity change is 0.471%.

As to `Cc1ccc(C2C(C#N)C(C#N)N3CCCN23)cc1` (stereo unspecified), the activity change was 0.118%.

Turning to `Cc1noc(C)c1S(=O)(=O)N1CCCC(C(=O)Nc2nccs2)C1` (stereo unspecified), the activity change was -0.498%.

Consider `CC(=O)c1cc2c(cc1NC(=O)Cn1nc(-c3ccc(F)cc3)ccc1=O)OCO2`, for which the activity change is -31.8% (active).

With `CC(=O)c1c(C)c[nH]c1C`, the activity change was 0.144%.

Take `O=C(NCCCN1CCCCCC1)C1CC(=O)N(C2CCCC2)C1` (stereo unspecified): the activity change is -44.9% (active).

Regarding `COc1ccc(C(O)c2nc(-c3ccc4c(c3)OCO4)cs2)cc1` (stereo unspecified), the activity change was -0.395%.

As to `C=CS(=O)c1sc(Cl)c(N2CCOCC2)c1[N+](=O)[O-]` (stereo unspecified), the activity change is -1.53%.

Turning to `Cc1c(CC(=O)NCC(=O)NCC(=O)O)c(=O)oc2cc3oc4c(c3cc12)CCCC4`, the activity change was -2.16%.

As to `O=C(NCCc1ccc(Cl)cc1)C1CC(=O)N(C2CCCCC2)C1` (stereo unspecified), the activity change is -0.359%.

`O=C1CCC(=O)N1c1ccc(NCCc2ccccc2F)c([N+](=O)[O-])c1`: the activity change was -1.58%.

With `COC(=O)c1sccc1N/N=C(\C)c1ccc(F)c(Cl)c1`, the activity change is 0.343%.

For the compound `Cc1nc(SCC(=O)NC2CCCC2)[nH]c(=O)c1C`, the activity change is -0.123%.

`CC(Cc1cccs1)N(Cc1ccc(Cl)cc1)C(=O)c1ccncc1` (stereo unspecified): the activity change was 1.98%.

On to `COc1cc(NC(=O)c2ccc(-c3csc(C)n3)cc2)c(OC)cc1Cl`, for which the activity change was -4.58%.

`Nc1nc(NCC2CCCO2)nc(Nc2ccccc2F)c1[N+](=O)[O-]` (stereo unspecified): the activity change is 0.16%.

`Cc1occc1C(=O)Nc1cccc(S(=O)(=O)N2CCOCC2)c1`: the activity change is -3.31%.

Consider `CCN(CC)CCCN=C(N)N`, for which the activity change was -0.0838%.

For the compound `COc1ccc(/C=C/C(=O)OCC(=O)NCc2cccs2)cc1OC`, the activity change is -2.94%.

Take `COC(=O)c1ccc(COc2cc([N+](=O)[O-])cc3cccnc23)cc1`: the activity change was -0.442%.

For `CC(=O)c1c(C)n(-c2ccc(N(C)C)cc2)c2ccc(OCC(N)=O)cc12`, the activity change is 0.0827%.

With `COC(=O)c1ccc(S(=O)(=O)c2ccc(C(=O)OC)s2)s1`, the activity change was 1.17%.

`C=CCNc1nc(N)c([N+](=O)[O-])c(NC2CCCCC2)n1`: the activity change is -43.9% (active).

Consider `COC(=O)c1ccc(SCc2ccccc2)nc1`, for which the activity change was -0.717%.

Consider `COc1cc(Cl)c(C)cc1NC(=O)CSc1nnc(-c2ccco2)n1CC(C)C`, for which the activity change was -2.06%.

`CN(C)S(=O)(=O)N1CCC(Oc2cccc(C(=O)NCCCC3CCCC3)c2)CC1`: the activity change is -87.6% (active).

For the compound `Cc1[nH]n(C)c(=O)c1C(=O)c1c(-c2c(Cl)cccc2Cl)noc1C`, the activity change was -45.8% (active).

In the case of `Cc1ccc(-c2cc(C(F)(F)F)n3ncc(C(=O)N4CCCCC4c4cccnc4)c3n2)cc1` (stereo unspecified), the activity change was -3.01%.

As to `Cc1ccc(-n2ncc3c2CC(C)(C)CC3NC(=O)Cc2c(C)noc2C)cc1` (stereo unspecified), the activity change was 1.55%.

For `O=C(CCCCCn1c(=S)[nH]c2cc3c(cc2c1=O)OCO3)N1CCN(c2ccc(F)cc2)CC1`, the activity change was -31.7% (active).

For `CCOC(=O)[C@@H]1[C@H]2COc3ccc(Br)cc3[C@H]2N2C(=O)N(c3ccc(Cl)cc3)C(=O)[C@@]12C`, the activity change is -1.17%.

For `COc1cccc(-c2nn(-c3ccccc3)cc2/C=C(\C#N)C(=O)NCCCn2ccnc2)c1`, the activity change was -0.966%.

With `Cn1c(=O)c(=O)n(C)c2cc(S(=O)(=O)NCCc3ccccc3)ccc21`, the activity change is -5.22%.

Turning to `CN(c1ccccc1)S(=O)(=O)c1ccc(C(=O)NCc2cccnc2)cc1`, the activity change is 0.104%.

As for `S=c1nccc(-c2cc(Cl)sc2Cl)[nH]1`, the activity change is -49.1% (active).

With `Nc1ccc(OCC(O)C[n+]2ccc(CCS(=O)(=O)[O-])cc2)cc1` (stereo unspecified), the activity change was -32.1% (active).

Take `CCc1ccc(/C=N/NC(=O)c2ccc(OC3CCCC3)cc2)s1`: the activity change is -13.3%.

With `CC(=O)c1c(C)[nH]c(C(=O)COc2ccc3c(C)cc(=O)oc3c2)c1C`, the activity change was -0.599%.

Take `CCc1ccccc1NC(=O)Cc1cn(C)c2ccccc12`: the activity change is -2.82%.

As to `O=C(Cc1ccccn1)c1ccc(O)cc1O`, the activity change was -0.381%.

For the compound `O=C(NCc1ccco1)C1CCCN(S(=O)(=O)c2cccc3nonc23)C1` (stereo unspecified), the activity change was -0.959%.

With `CC1=C(C(=O)OC(C)(C)C)C(c2ccc(Br)cc2)NC(=O)N1CCCC(=O)O` (stereo unspecified), the activity change was -0.201%.

In the case of `O=C(Cn1nc([N+](=O)[O-])nc1Br)NC1CCCCC1`, the activity change was -63% (active).

Regarding `CCc1ccc(S(=O)(=O)NCC(O)COc2ccc(OC)cc2)cc1` (stereo unspecified), the activity change was 2.49%.
